Reference: the supplement of paper PMC11417369
In all, about 25,000 sequences were measured (“ln(normalized median fluorescence intensity)”: median about 7.1, highest 2% from about 10 on). This is one part of a sample in which the highest values are shown more often than they occur.

Each sequence was assayed on PfSIP2 AP2 domain 1 (GST-tagged) (assay: gcPBM binding intensity (ln(normalized median fluorescence intensity)); higher = stronger DNA binding).
Outline: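 Probes on an Agilent 4 × 180k array were primer-extended, double-stranded and 36 bp long, taken from intergenic genomic regions, with negative controls added. GST-tagged P. falciparum DNA-binding domains from E. coli, about 25 μg on average, were applied to the array for 1 h in 1× PBS containing 1% milk, 0.2 mg/ml BSA, 0.5% salmon testes DNA and 0.03% Triton X-100. Binding intensity, obtained after Alexa488 anti-GST antibody detection and a 488 nm scan, is the highest Masliner-normalised natural-log median intensity across replicate spots of either probe orientation.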

Sequence	gcPBM binding intensity (ln)
AAGAATATATAGGACACACATACAATAATAAATATA [CACACA_site4119]	7.25
TACACAAATATATATATATATATATATATATATATA [XGTACX_negctrl_site305]	9.89
TATATAACATATGGGACACACATGCAACTGTTATAT [CACACA_site3792]	7.19
TTGTTCTTATTTCATTTTTATATGATATTTCATTAT [CACACA_negctrl_site1619]	7.17
ACATATTATATATGTGTGCACATATATATATATTTA [GTGCAC_site9591]	8.7
AAAATATAAAATAATGCACACATAAACAAAAAATCA [CACACA_site8382]	7.33
TTATTTTATTTAGGGTGTACCCAATTTTTCCATATG [XGTACX_site4957]	6.78
CATATATATTTTATATGTACATATATATTTTATATA [XGTACX_site8665]	7.03
CTATTTTATATGTGCACACATATACACCCACAAATA [CACACA_site1131]	9.31
CATATATAAATATGTATGCACTTTAACAAAATGTAT	7.74
TGAATAATCAATAGTACACACATATAAATATATATA [CACACA_site2813]	7.28
TAAATTATAACGTGCACACATATTTAAAATGAAATG [CACACA_site2820]	10.3
CCCCTTAATTAAAGGAGTACTATTTGTGAATAATAT [XGTACX_site4715]	7.47
TTTTCATTTGTGACAGTGCAAAATGTTATATTAAAA [GTGCAC_site9647]	8.57
ACATTAAGACACATTGCACACGTGCACCCATAGAAA [CACACA_site8029]	12
TTAAAAATGAACATATGTACATATATATATATATAT [XGTACX_site7923]	9.39
GCCAATAAAGATGTGGTGCATTATATATATATATAT	10.6
ATATAATCAACTGCAAAGGTTTAAAAGGAAAAAATA [CACACA_negctrl_site989]	6.79
AGAAAAATAAACAAATGTACAAATTATTACTATATA [XGTACX_site1087]	6.8
TCGTGAATGATTTAAGTACACACCGGTATTTATTCA [CACACA_site1564]	6.74
TACTATAACCCACATACACACAAAAAAAAAAAAAAA [CACACA_site4454]	7.11
TTTATTAATAATTATACACACATATAAAATGAATAA [CACACA_site1359]	7.01
TTTTTCATTTAGCTTTTACACACTATATATTATTGA [CACACA_site7888]	7.16
GATTGATTATATGTGTGTACTTATATGTTAAAAAAA [XGTACX_site4784]	7.29
AATATTTACAGACATGCGCACACATAAATAAATAAT [CACACA_site8760]	8.81
